This is an account of results in PubChem BioAssay.

Assay [1] can be described thus: antimalarial activity against Dd2 strain (AID 2302;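 active = growth inhibition above 50% at the single 2 µM test dose, taken to imply half-maximal potency below 2 µM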;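 also: 0% = DMSO untreated growth and 100% = chloroquine plus artemisinin killed control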). The following applies: P. falciparum Dd2 in RBCs, LDH growth readout, 72 h; at 2 µM; active compounds read high.
Assay [2] is described as follows: human hepatoma cell viability loss – ATP luminescence, cytotoxicity control for P. falciparum antimalarial project, primary screen (AID 2303;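 active = inhibition above 50%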;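 also: 0% = DMSO wells and 100% = digitonin-killed cells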). The settings on record: HepG2 viability, 24-48 h, at 10 µM, active compounds read high.
For assay [3], the target named is L-lactate dehydrogenase (Plasmodium falciparum (isolate CDC / Honduras)) (UniProt Q27743). Put plainly: PfLDH activity inhibition – cell lysate, 3D7 strain, counter-screen for P. falciparum growth inhibition project (AID 2304).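 Also: 0% = vehicle and 100% = reference inhibitor.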 The following applies: P. falciparum 3D7 crude extract, LDH APAD/NBT absorbance; at 2 µM; active compounds read high.
Chain of L-lactate dehydrogenase (Plasmodium falciparum (isolate CDC / Honduras)) (Q27743 whole entry, looked up): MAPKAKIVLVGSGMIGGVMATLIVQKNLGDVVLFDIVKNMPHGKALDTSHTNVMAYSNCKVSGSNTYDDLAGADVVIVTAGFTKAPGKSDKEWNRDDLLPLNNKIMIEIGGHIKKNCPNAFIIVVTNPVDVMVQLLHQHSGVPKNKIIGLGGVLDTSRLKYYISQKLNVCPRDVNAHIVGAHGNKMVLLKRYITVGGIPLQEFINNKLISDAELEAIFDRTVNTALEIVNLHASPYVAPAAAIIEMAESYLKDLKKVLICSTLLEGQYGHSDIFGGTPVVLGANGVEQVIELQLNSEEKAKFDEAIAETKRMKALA
Assay [4] in a line: inhibition of 3D7 malaria parasite growth – strain 3D7 (AID 2306).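 Also: 0% = DMSO wells and 100% = chloroquine plus artemisinin control wells.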 The following applies: P. falciparum 3D7 erythrocytic growth, LDH absorbance, 72 h; at 2 µM; active compounds read high.
The target of assay [5] is Calcium-dependent protein kinase 1 (Plasmodium falciparum (isolate 3D7)) (UniProt P62344). Put plainly: PfCDPK1 kinase inhibitors, biochemical, TCAMS library (AID 1159585; cut-off not given, nearly all actives have IC50 up to about 0.98 µM;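 also: inhibitors leave more ATP so luminescence rises with inhibition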). The settings on record: recombinant PfCDPK1, Kinase-Glo ATP depletion luminescence.
Chain of Calcium-dependent protein kinase 1 (Plasmodium falciparum (isolate 3D7)) (P62344 whole entry, looked up): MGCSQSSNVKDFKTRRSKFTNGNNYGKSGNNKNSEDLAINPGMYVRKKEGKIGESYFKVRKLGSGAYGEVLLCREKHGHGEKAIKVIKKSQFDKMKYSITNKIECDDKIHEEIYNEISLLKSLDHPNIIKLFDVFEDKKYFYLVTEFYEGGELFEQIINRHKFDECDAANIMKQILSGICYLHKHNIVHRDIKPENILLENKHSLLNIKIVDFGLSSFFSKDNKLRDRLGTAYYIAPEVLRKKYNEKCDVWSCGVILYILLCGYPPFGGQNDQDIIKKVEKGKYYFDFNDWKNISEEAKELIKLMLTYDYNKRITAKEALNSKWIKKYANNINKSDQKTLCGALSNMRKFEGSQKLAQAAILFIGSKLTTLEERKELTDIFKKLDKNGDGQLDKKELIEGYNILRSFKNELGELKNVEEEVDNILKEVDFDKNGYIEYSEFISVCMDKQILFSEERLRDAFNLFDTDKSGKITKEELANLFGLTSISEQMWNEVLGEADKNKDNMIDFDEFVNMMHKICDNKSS
In assay [6] the target is Plasmodium falciparum protein kinase 6 (PK6, PF3D7_1337100) (UniProt Q8IDW1). Put plainly: PfPK6 kinase inhibitors, biochemical, TCAMS library (AID 1159586). The following applies: recombinant PfPK6, Kinase-Glo ATP depletion luminescence.
Chain of Plasmodium falciparum protein kinase 6 (PK6, PF3D7_1337100) (Q8IDW1 1-305): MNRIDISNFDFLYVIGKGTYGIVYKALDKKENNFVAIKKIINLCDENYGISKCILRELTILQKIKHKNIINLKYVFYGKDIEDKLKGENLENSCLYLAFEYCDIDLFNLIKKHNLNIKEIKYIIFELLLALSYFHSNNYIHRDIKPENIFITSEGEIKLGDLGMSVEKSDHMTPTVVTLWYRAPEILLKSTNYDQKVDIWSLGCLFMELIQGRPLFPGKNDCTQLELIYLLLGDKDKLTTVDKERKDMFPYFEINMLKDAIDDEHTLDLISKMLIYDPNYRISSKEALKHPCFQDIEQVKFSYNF
In assay [7] the target is Protein kinase 7 (PK7), Plasmodium falciparum 3D7 (PF3D7_0213400) (UniProt Q7YTF7). Put plainly: inhibition of Plasmodium PK7 catalytic activity – biochemical, TCAMS antimalarial set, Kinase-Glo luminescence (AID 1159587). The settings on record: recombinant PfPK7, Kinase-Glo ATP depletion luminescence.
Chain of Protein kinase 7 (PK7), Plasmodium falciparum 3D7 (PF3D7_0213400) (Q7YTF7 1-343): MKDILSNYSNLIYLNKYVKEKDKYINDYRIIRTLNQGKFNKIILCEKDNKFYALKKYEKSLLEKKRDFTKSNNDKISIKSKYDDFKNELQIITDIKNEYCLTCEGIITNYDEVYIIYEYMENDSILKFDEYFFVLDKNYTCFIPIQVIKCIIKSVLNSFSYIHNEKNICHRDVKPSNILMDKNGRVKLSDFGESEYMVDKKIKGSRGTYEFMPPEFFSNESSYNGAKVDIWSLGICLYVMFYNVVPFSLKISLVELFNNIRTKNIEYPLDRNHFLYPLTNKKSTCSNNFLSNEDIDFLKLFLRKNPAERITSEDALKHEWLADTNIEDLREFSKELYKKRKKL
Assay [8] has as its target Calcium-dependent protein kinase 4 (Plasmodium falciparum (isolate 3D7)) (UniProt Q8IBS5). In words: PfCDPK4 kinase inhibitors, biochemical, TCAMS library (AID 1159588; cut-off not given, nearly all actives have IC50 up to about 0.91 µM). The following applies: recombinant PfCDPK4, Kinase-Glo ATP depletion luminescence.

The structures appear in SMILES notation. Values without a mark were called inactive. For some of these results: Potency and affinity values are given separately. The source made the active and inactive calls. Unless noted, no rule for the calls is given here.

Chain of Calcium-dependent protein kinase 4 (Plasmodium falciparum (isolate 3D7)) (Q8IBS5 whole entry, looked up): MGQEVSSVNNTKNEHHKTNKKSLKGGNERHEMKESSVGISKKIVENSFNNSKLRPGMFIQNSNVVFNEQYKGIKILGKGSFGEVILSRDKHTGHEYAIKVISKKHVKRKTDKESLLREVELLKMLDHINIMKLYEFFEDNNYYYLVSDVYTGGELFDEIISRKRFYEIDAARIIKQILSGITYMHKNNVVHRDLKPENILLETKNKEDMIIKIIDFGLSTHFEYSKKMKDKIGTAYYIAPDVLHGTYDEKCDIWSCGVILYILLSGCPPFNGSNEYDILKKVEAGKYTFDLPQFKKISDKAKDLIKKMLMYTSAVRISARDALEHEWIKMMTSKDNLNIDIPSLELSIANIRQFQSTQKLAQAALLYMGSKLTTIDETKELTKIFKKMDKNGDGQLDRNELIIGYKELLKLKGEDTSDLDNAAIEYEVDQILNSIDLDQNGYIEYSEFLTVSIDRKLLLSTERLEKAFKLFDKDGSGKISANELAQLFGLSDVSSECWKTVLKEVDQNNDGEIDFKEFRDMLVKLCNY

Turning to `N#Cc1ccc(N2CCN(Cc3ccc(-c4ccc(-c5nc6ccc(F)cc6[nH]5)s4)cc3)CC2)nc1`, the growth inhibition was 78% (active) in assay [1] and 100% (active) in assay [4]. In addition, the inhibition in assay [2] is 12%; in assay [3], 3%. For the same molecule, the outcome in assay [5], in assay [6], in assay [7] and in assay [8] was inactive.
In the case of `O=C(NCc1ccc(F)cc1)c1cc(Br)cc(N2CCN(c3ccncc3)CC2)c1`, the growth inhibition was 59% (active) in assay [1] and 80% (active) in assay [4]. Moreover, the inhibition was 36% in assay [2] and -2% in assay [3]. In addition, the outcome in assay [5], in assay [6], in assay [7] and in assay [8] was inactive.
Take `Cc1cc(C2CCN(CCCCNC(=O)c3ccc(-c4ccc(C#N)cc4)cc3)CC2)c(C)cc1O`: the growth inhibition in assay [1] and in assay [4] was 96% (active) each time. For the same molecule, the figures for the inhibition in assay [2] and in assay [3] were 27% and 3%, respectively. Besides, the result in assay [5], in assay [6], in assay [7] and in assay [8] was inactive.
For `COc1ccc(Cl)cc1N1CCN(CCCNC(=O)c2ccc(-c3nc4ccc(C(F)(F)F)cc4[nH]3)c(C)c2)CC1`, the growth inhibition is 14% in assay [1] and 95% (active) in assay [4]. Further, the inhibition in assay [2] is 6%; in assay [3], -2%. The outcome in assay [5], in assay [6], in assay [7] and in assay [8] was inactive.
Regarding `Fc1ccc(COc2ccc(Nc3ncnc4ccc(I)cc34)cc2Cl)cc1`, the growth inhibition in assay [1] was 30%; in assay [4], 86% (active). The inhibition in assay [2] was 28%; in assay [3] it was -5%. The result in assay [5], in assay [6], in assay [7] and in assay [8] was inactive.
In the case of `CCCCCCC1(C)N=C(N)N=C(N)C1c1ccc(Cl)c(Cl)c1` (stereo not given), the results for the growth inhibition in assay [1] and in assay [4] were 43% and 94% (active), respectively. Besides, the inhibition in assay [2] was 18%; in assay [3], -9%. Also, the result in assay [5], in assay [6], in assay [7] and in assay [8] was inactive.
For the molecule `CN(CCN)Cc1cccc(-c2cccc(-c3nc4ccc(C(F)(F)F)cc4[nH]3)c2)c1`, the growth inhibition in assay [1] was 98% (active); in assay [4], 99% (active). The inhibition in assay [2] is 22%; in assay [3], 0%. Further, the result in assay [5], in assay [6], in assay [7] and in assay [8] was inactive.
In the case of `Nc1nc(N)c2c(ccc3nn(C4CCCC4)cc32)n1`, the growth inhibition in assay [1] was 3%; in assay [4], 97% (active). For the same molecule, the results for the inhibition in assay [2] and in assay [3] were 44% and -1%, respectively. For the same molecule, the result in assay [5], in assay [6], in assay [7] and in assay [8] was inactive.
With `CC(=O)Nc1ccc(OCCCCN(Cc2ccccc2C(F)(F)F)c2ccc(C#N)c(C(F)(F)F)c2)cc1`, the growth inhibition in assay [1] was 47%; in assay [4], 80% (active). Besides, the inhibition was -3% in assay [2] and 1% in assay [3]. The outcome in assay [5], in assay [6], in assay [7] and in assay [8] was inactive.
Consider `O=[N+]([O-])c1cccc(C=NNc2nc(Nc3ccccc3)nc(Nc3ccccc3)n2)c1`, for which the growth inhibition is 55% (active) in assay [1] and 99% (active) in assay [4]. Moreover, the inhibition is 10% in assay [2] and 3% in assay [3]. In addition, the outcome in assay [5], in assay [6], in assay [7] and in assay [8] was inactive.
For the molecule `CN(C)c1ccc(C(c2ccc(N(C)C)cc2)c2cc([N+](=O)[O-])ccc2Cl)cc1`, the results for the growth inhibition in assay [1] and in assay [4] were 67% (active) and 96% (active), respectively. The inhibition in assay [2] is 0%; in assay [3] it was 7%. Besides, the result in assay [5], in assay [6], in assay [7] and in assay [8] was inactive.
As for `N#Cc1c(N2CCCCCC2)nc(N)c2c(N)nc3c(c12)CC(=O)N3c1ccc(F)cc1`, the growth inhibition is 91% (active) in assay [1] and 97% (active) in assay [4]. The inhibition in assay [2] was -7%; in assay [3] it was -1%. For the same molecule, the outcome in assay [5], in assay [6], in assay [7] and in assay [8] was inactive.
Take `CC(C)COc1ccc(Cl)cc1Cc1ccc(-c2nc3ccc(CCN(C)C)cc3[nH]2)o1`: the values for the growth inhibition in assay [1] and in assay [4] were 7% and 92% (active), respectively. Besides, the inhibition in assay [2] was 10%; in assay [3], 3%. In addition, the result in assay [5], in assay [6], in assay [7] and in assay [8] was inactive.
On to `Cc1cccc2[nH]c(-c3ccc(-c4cccc(NC(=O)c5ccncc5)c4)cc3)nc12`, for which the growth inhibition in assay [1] was 8%; in assay [4] it was 98% (active). For the same molecule, the inhibition is 46% in assay [2] and -7% in assay [3]. Moreover, the outcome in assay [5], in assay [6], in assay [7] and in assay [8] was inactive.
Regarding `COc1ccc2ncc(F)c(CCN3CCC4(CC3)COC(c3cc5c(cn3)OCCO5)=N4)c2n1`, the figures for the growth inhibition in assay [1] and in assay [4] were 83% (active) and 89% (active), respectively. Also, the inhibition in assay [2] is 79% (active); in assay [3], 5%. Further, the outcome in assay [5], in assay [6], in assay [7] and in assay [8] was inactive.
Turning to `O=C(C=Cc1ccc(Cl)c(Cl)c1)NC1CCN(CCc2ccccc2)CC1`, the growth inhibition in assay [1] is 13%; in assay [4], 97% (active). In addition, the figures for the inhibition in assay [2] and in assay [3] were 6% and -8%, respectively. Besides, the outcome in assay [5], in assay [6], in assay [7] and in assay [8] was inactive.
For `Nc1nc(N)c2c(n1)CCC(c1ccccc1)C2` (stereo not given), the growth inhibition in assay [1] is -1%; in assay [4], 93% (active). The inhibition in assay [2] is 55% (active); in assay [3] it was 1%. Moreover, the outcome in assay [5], in assay [6], in assay [7] and in assay [8] was inactive.
For `CCOC(=O)c1cc2c(CCN3C(=O)c4ccccc4C3=O)cn(C)c2cc1-c1ccncc1`, the growth inhibition in assay [1] is 90% (active); in assay [4], 101% (active). Also, the inhibition in assay [2] is 99% (active); in assay [3], 2%. Also, the result in assay [5], in assay [6], in assay [7] and in assay [8] was inactive.
For the molecule `CC(=O)Nc1cccc(CN(Cc2ccc(-c3ccc(CNCc4cccnc4)cn3)cc2)C(=O)Cc2cccnc2)c1`, the growth inhibition in assay [1] was 65% (active); in assay [4], 97% (active). Also, the inhibition was -3% in assay [2] and -10% in assay [3]. In addition, the outcome in assay [5], in assay [6], in assay [7] and in assay [8] was inactive.
`CCCCN(CCCC)CCC(O)C(=Cc1ccc(Cl)cc1Cl)c1ccc(C(F)(F)F)cc1N` (stereo not given): the growth inhibition in assay [1] is 99% (active); in assay [4], 100% (active). Also, the values for the inhibition in assay [2] and in assay [3] were -9% and 1%, respectively. In addition, the result in assay [5], in assay [6], in assay [7] and in assay [8] was inactive.
